Results on 37 compounds are retold here after paper PMC5540273 (PLoS ONE, 2017).
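Also: KINOMEscan kinase panel screen.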

One experiment relates to FLT4. The note with it: concentration: 1 μM, replicates: in singlicate; n = 1.
Turning to `Nc1ncnc2c1ncn2-c1ccc(Cl)cc1` [AH2635], the “%Inh” value stood at 9%.

`Nc1nc(-c2ccccc2F)c(-c2ccnc3ccccc23)s1` [GW560459]: the “%Inh” value worked out at 0%.

As to `COc1cc2ncn(-c3cc(OCc4ccc(S(C)(=O)=O)cc4)c(C(N)=O)s3)c2cc1OC` [GW869979], the “%Inh” value is 15%.

Regarding `CCC(=O)c1c(-c2ccccc2)c2cc(Cl)ccc2c(=O)n1Cc1cc(C(=O)NC2CC2)n(C)n1`, the “%Inh” value was determined as 1%.

As to `Nc1n[nH]c2nnc(-c3ccccc3)c(-c3ccccc3)c12` [GW554060], the “%Inh” value was found to be 0%.

As for `OCCCNc1nccc(-c2c(-c3cccc(C(F)(F)F)c3)nn3cc(C(F)(F)F)ccc23)n1` [GW630813], the “%Inh” value turned out to be 12%.

Take `O=C(NCCNc1ccnc(Nc2ccc(F)cc2)n1)Nc1ccc2c(c1)OCO2` [GSK1379882]: the “%Inh” value came to 9%.

Consider `CCC(=O)c1c(-c2ccccc2)c2cc(Cl)ccc2c(=O)n1Cc1cc(S(C)(=O)=O)n(CCC(C)(C)O)n1`, for which the “%Inh” value stood at 15%.

On to `FC(F)(F)c1ccc(-c2ncn(CCCN3CCOCC3)c2-c2ccncc2)cc1` [SB-217780], for which the “%Inh” value came out at 2%.

Consider `COC(=O)c1c(-c2ccccc2)c2cc(Br)ccc2c(=O)n1Cc1ccc(S(C)(=O)=O)cc1`, for which the “%Inh” value stood at 1%.

For the compound `CCCNC(=O)Nc1ccc(Oc2ncnc3ccn(C)c23)cc1`, the “%Inh” value is recorded as 10%.

For `CCn1c(-c2ccoc2)nc2cnccc21` [SB-733887], the “%Inh” value was 10%.

As for `CCn1c(-c2nonc2N)nc2ccccc21` [SB-693162/GW549034], the “%Inh” value is listed as 0%.

As to `Cc1nc(N(C)[C@H]2CN(C(=O)CC#N)CC[C@H]2C)c2cc[nH]c2n1`, the “%Inh” value worked out at 15%.

Regarding `CCC(=O)c1c(-c2ccccc2)c2cc(Cl)ccc2c(=O)n1Cc1ccc(C(=O)O)cc1`, the “%Inh” value came out at 0%.

On to `COc1ccc(Nc2nccc(N3CCC(NS(=O)(=O)c4ccc(NC(C)=O)cc4)C3)n2)cc1` (centres unmarked) [GSK1379729], for which the “%Inh” value is on record as 26%.

Consider `CCc1nc(-c2cccc(C)c2)c(-c2ccncc2)s1`, for which the “%Inh” value is reported as 0%.

For the compound `COc1cc(Nc2ccnc3ccc(C(F)(F)F)cc23)cc(OC)c1OC` [GW577382], the “%Inh” value was determined as 3%.

For the compound `COc1ccc(-c2cc3c(C)nc(N)nc3n([C@H]3CC[C@H](O)CC3)c2=O)cn1`, the “%Inh” value turned out to be 0%.

`Cc1ccc(-c2ccc3c(ccc4sc5c(c43)NC[C@@H](C)N=C5N(C)C)n2)cn1`: the “%Inh” value was 0%.

`Cc1nnc(-c2ccc(C)c(-c3ccc(C(=O)O)cc3)c2)o1` [GW608005]: the “%Inh” value stood at 12%.

On to `COC(=O)c1c(-c2ccccc2)c2cc(C)ccc2c(=O)n1Cc1ccccc1`, for which the “%Inh” value is 0%.

Consider `COc1cccc(C2=C(Nc3cccc(C(=O)O)c3)C(=O)NC2=O)c1` [SB-390770], for which the “%Inh” value worked out at 25%.

As for `Fc1cccc(CSc2nnc(-c3ccc4c(c3)CCO4)o2)c1`, the “%Inh” value stood at 15%.

On to `Cc1cccc(-c2cc(-c3c[nH]nc3-c3ccccn3)ccn2)c1` [GW679395], for which the “%Inh” value stood at 0%.

For `CN(C)c1cc(-c2ccc3c(N)n[nH]c3c2)nc(N)n1` [GSK2219329], the “%Inh” value is recorded as 19%.

Regarding `Cn1c(=O)c(F)c(Nc2ccc(I)cc2F)c2c(=O)n(OC[C@H](O)CO)cnc21`, the “%Inh” value is reported as 10%.

Turning to `Cc1nnc(-c2ccc3ncn(-c4ccc(S(C)=O)cc4)c3c2)o1` (centres unmarked), the “%Inh” value amounted to 0%.

Turning to `CCC(=O)c1c(-c2ccccc2)c2cc(Cl)ccc2c(=O)n1Cc1cc(S(C)(=O)=O)n(CC(N)=O)n1`, the “%Inh” value turned out to be 0%.

For `COc1cccc(-n2cnc3c(N)ncnc32)c1` [SKF-97416], the “%Inh” value was 0%.

For `CCCC(=O)Nc1n[nH]c2ncc(-c3cccc4ccccc34)cc12` [SB-642057], the “%Inh” value turned out to be 1%.

With `CN1C(=O)C(Nc2cc(Cl)c(O)c(Cl)c2)=C(c2ccc(Cl)cc2)C1=O` [SB-404321], the “%Inh” value was 0%.

For the compound `Nc1nccc2scc(-c3ccc4c(c3)CCN4C(=O)Cc3ccccc3)c12` [GSK2576924], the “%Inh” value is on record as 21%.

On to `CCc1ccc(-c2ccc3c(c2)-c2nn(C)cc2S(=O)(=O)N3C)cc1`, for which the “%Inh” value was determined as 0%.

On to `O=C(NCc1cccs1)c1cc(C(=O)c2c(Cl)cccc2Cl)c[nH]1` [GW823670], for which the “%Inh” value is 2%.

For `COC(=O)c1c(-c2ccccc2)c2cc(Br)ccc2c(=O)n1Cc1ccc(NC(=O)CCC(=O)O)cc1`, the “%Inh” value stood at 9%.

With `COc1ccc(CNC(=O)NC2CCN(c3ccnc(Nc4ccc(F)cc4)n3)C2)cc1` (centres unmarked) [GSK1379706], the “%Inh” value is 0%.

The test system of another experiment is FRK. The note with it: concentration: 1 μM, replicates: in singlicate; n = 1.
Take `Nc1ncnc2c1ncn2-c1ccc(Cl)cc1` [AH2635]: the “%Inh” value was determined as 0%.

Consider `Nc1nc(-c2ccccc2F)c(-c2ccnc3ccccc23)s1` [GW560459], for which the “%Inh” value is recorded as 0%.

For the compound `COc1cc2ncn(-c3cc(OCc4ccc(S(C)(=O)=O)cc4)c(C(N)=O)s3)c2cc1OC` [GW869979], the “%Inh” value was found to be 0%.

Turning to `CCC(=O)c1c(-c2ccccc2)c2cc(Cl)ccc2c(=O)n1Cc1cc(C(=O)NC2CC2)n(C)n1`, the “%Inh” value is reported as 8%.

Turning to `Nc1n[nH]c2nnc(-c3ccccc3)c(-c3ccccc3)c12` [GW554060], the “%Inh” value is listed as 5%.

For `OCCCNc1nccc(-c2c(-c3cccc(C(F)(F)F)c3)nn3cc(C(F)(F)F)ccc23)n1` [GW630813], the “%Inh” value was 0%.

Take `O=C(NCCNc1ccnc(Nc2ccc(F)cc2)n1)Nc1ccc2c(c1)OCO2` [GSK1379882]: the “%Inh” value is listed as 0%.

Take `CCC(=O)c1c(-c2ccccc2)c2cc(Cl)ccc2c(=O)n1Cc1cc(S(C)(=O)=O)n(CCC(C)(C)O)n1`: the “%Inh” value is listed as 13%.

In the case of `FC(F)(F)c1ccc(-c2ncn(CCCN3CCOCC3)c2-c2ccncc2)cc1` [SB-217780], the “%Inh” value is given as 12%.

Regarding `COC(=O)c1c(-c2ccccc2)c2cc(Br)ccc2c(=O)n1Cc1ccc(S(C)(=O)=O)cc1`, the “%Inh” value was determined as 1%.

With `CCCNC(=O)Nc1ccc(Oc2ncnc3ccn(C)c23)cc1`, the “%Inh” value is given as 0%.

Regarding `CCn1c(-c2ccoc2)nc2cnccc21` [SB-733887], the “%Inh” value is on record as 0%.

As to `CCn1c(-c2nonc2N)nc2ccccc21` [SB-693162/GW549034], the “%Inh” value is reported as 0%.

In the case of `Cc1nc(N(C)[C@H]2CN(C(=O)CC#N)CC[C@H]2C)c2cc[nH]c2n1`, the “%Inh” value is on record as 0%.

As to `CCC(=O)c1c(-c2ccccc2)c2cc(Cl)ccc2c(=O)n1Cc1ccc(C(=O)O)cc1`, the “%Inh” value is 0%.

On to `COc1ccc(Nc2nccc(N3CCC(NS(=O)(=O)c4ccc(NC(C)=O)cc4)C3)n2)cc1` (centres unmarked) [GSK1379729], for which the “%Inh” value is reported as 16%.

As to `CCc1nc(-c2cccc(C)c2)c(-c2ccncc2)s1`, the “%Inh” value is given as 9%.

For the compound `COc1cc(Nc2ccnc3ccc(C(F)(F)F)cc23)cc(OC)c1OC` [GW577382], the “%Inh” value is given as 19%.

Turning to `COc1ccc(-c2cc3c(C)nc(N)nc3n([C@H]3CC[C@H](O)CC3)c2=O)cn1`, the “%Inh” value was 0%.

For the compound `Cc1ccc(-c2ccc3c(ccc4sc5c(c43)NC[C@@H](C)N=C5N(C)C)n2)cn1`, the “%Inh” value was determined as 0%.

As to `Cc1nnc(-c2ccc(C)c(-c3ccc(C(=O)O)cc3)c2)o1` [GW608005], the “%Inh” value was found to be 0%.

As to `COC(=O)c1c(-c2ccccc2)c2cc(C)ccc2c(=O)n1Cc1ccccc1`, the “%Inh” value is given as 0%.

In the case of `COc1cccc(C2=C(Nc3cccc(C(=O)O)c3)C(=O)NC2=O)c1` [SB-390770], the “%Inh” value worked out at 2%.

`Fc1cccc(CSc2nnc(-c3ccc4c(c3)CCO4)o2)c1`: the “%Inh” value amounted to 15%.

As for `Cc1cccc(-c2cc(-c3c[nH]nc3-c3ccccn3)ccn2)c1` [GW679395], the “%Inh” value worked out at 15%.

With `CN(C)c1cc(-c2ccc3c(N)n[nH]c3c2)nc(N)n1` [GSK2219329], the “%Inh” value was found to be 0%.

For `Cn1c(=O)c(F)c(Nc2ccc(I)cc2F)c2c(=O)n(OC[C@H](O)CO)cnc21`, the “%Inh” value is given as 0%.

On to `Cc1nnc(-c2ccc3ncn(-c4ccc(S(C)=O)cc4)c3c2)o1` (centres unmarked), for which the “%Inh” value is on record as 0%.

On to `CCC(=O)c1c(-c2ccccc2)c2cc(Cl)ccc2c(=O)n1Cc1cc(S(C)(=O)=O)n(CC(N)=O)n1`, for which the “%Inh” value is on record as 0%.

Regarding `COc1cccc(-n2cnc3c(N)ncnc32)c1` [SKF-97416], the “%Inh” value was 0%.

Regarding `CCCC(=O)Nc1n[nH]c2ncc(-c3cccc4ccccc34)cc12` [SB-642057], the “%Inh” value was 0%.

Regarding `CN1C(=O)C(Nc2cc(Cl)c(O)c(Cl)c2)=C(c2ccc(Cl)cc2)C1=O` [SB-404321], the “%Inh” value is listed as 0%.

With `Nc1nccc2scc(-c3ccc4c(c3)CCN4C(=O)Cc3ccccc3)c12` [GSK2576924], the “%Inh” value is recorded as 0%.

`CCc1ccc(-c2ccc3c(c2)-c2nn(C)cc2S(=O)(=O)N3C)cc1`: the “%Inh” value is on record as 0%.

In the case of `O=C(NCc1cccs1)c1cc(C(=O)c2c(Cl)cccc2Cl)c[nH]1` [GW823670], the “%Inh” value turned out to be 0%.

For the compound `COC(=O)c1c(-c2ccccc2)c2cc(Br)ccc2c(=O)n1Cc1ccc(NC(=O)CCC(=O)O)cc1`, the “%Inh” value amounted to 8%.

With `COc1ccc(CNC(=O)NC2CCN(c3ccnc(Nc4ccc(F)cc4)n3)C2)cc1` (centres unmarked) [GSK1379706], the “%Inh” value was 14%.
